Several values for one entry are separate records, joined by “and”; a condition that tells them apart may be missing. Identical values can stand only once. Results filed as inconclusive are left out. A structure can be active in one record and inactive in another. Activity calls are given as the source filed them. Unless noted, the call rests on the fitted dose curve; in most records, active means well fitted curve in the direction sought with a large enough effect; inconclusive means small, poorly fitted or top-dose-only effect, or another doubt; inactive means no such curve, though single readings can be large; an effect the other way counts as inactive or inconclusive.

The text below walks through data of PubChem BioAssay (NCATS).

The nature of experiment [1]: Natriuretic polypeptide receptor (hNpr1) antagonism - Pilot counterscreen GloSensor control cell line (AID 1347045; calls by dose curve; further: series mostly up to about 38 µM). The essentials:
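Cells were first seeded and incubated overnight at 37C, then loaded with 2% GloSensor substrate for 2 h. Compounds were added for 30 min at room temperature, followed by a baseline read, 50 uM SNP and a final read after 20 min.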

The target of experiment [2] is Atrial natriuretic peptide receptor 1 (Homo sapiens) (UniProt P16066). Description: Natriuretic polypeptide receptor (hNpr1) antagonism - Pilot screen (AID 1347049; calls by dose curve;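 further: HEK293 cells with hNpr1 and GloSensor cGMP luciferase stimulated by 0.1 nM hNppA; agonist-evoked cGMP luminescence read 20 min after hNppA addition; series mostly up to about 58 µM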). The essentials:
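Receptor antagonism read as cGMP-dependent luminescence in hNpr1/pGS-40F HEK293 cells: pre-read after 30 min compound exposure, post-read 20 min after hNppA agonist at 0.1 nM final, all at room temperature, protected from light; A-71915 titration as control.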

Experiment [3] is described as follows: NS1 protein of Zika virus - qHTS assay to identify small molecule inhibitors in human HEK 293 cells (AID 1347053). Further: nearly all actives have a fitted effect of over 55% in size. Further: potency means the concentration at half of the fitted maximal effect. The essentials:
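Read-out is a two-antibody TR-FRET for ZIKV NS1, normalized between uninfected cells and infected cells. Compound added 1 h before MR766 infection at MOI 0.5; human HEK 293 cells incubated 24 h, 37 C.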
In general terms: Quantitative high-throughput screening tests each substance at several concentrations.

Experiment [4] has as its target T1, Tyrosine-protein phosphatase non-receptor type substrate 1 (Homo sapiens) + Leukocyte surface antigen CD47 (Homo sapiens) (UniProt P78324+Q08722). Nature of the experiment: CD47-SIRPalpha protein protein interaction - Alpha assay qHTS validation (AID 1347059).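 Further: bead proximity luminescence from CD47 binding SIRPalpha after compound preincubation with SIRPalpha.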 In outline:
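AlphaScreen signal between CD47-His (12.5 nM) and biotin-SIRPalpha (25 nM) soluble extracellular domains, bead-captured via Ni-NTA and streptavidin. Compounds, in 7-point titrations, met SIRPalpha 30 min before CD47; PBS pH 7.4 with 0.05% IGEPAL.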

Experiment [5] concerns the target Parathyroid hormone/parathyroid hormone-related peptide receptor (Homo sapiens) (UniProt Q03431). Description: qHTS for PTHR1 Agonists: Optimization Screen against the NCGC LOPAC library (AID 1347079).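 Further: GloSensor cAMP luminescence in HEK-293 GP2 cells expressing human PTHR1 with IBMX.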 The essentials: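 HEK-293 GP2 cells, PTHR1 + GloSensor cAMP; 3000 cells/well, o/n. Luciferin + IBMX 0.5mM each (stock), 1 hr 37C. Cpd titration, 1 hr 37C. Lum after 15 min RT. Ctrl M-PTH(1-15) top 10uM.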

Experiment [6] in a line: P-glycoprotein substrates identified in KB-8-5-11 adenocarcinoma cell line, qHTS therapeutic library screen (AID 1346987). Further: nearly all actives have a fitted effect of over 65% in size. Further: potency means the concentration at half of the fitted maximal effect. The essentials: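 Luminescence from CellTiter-Glo, read 5 min after addition, quantified survival of KB-8-5-11 (P-gp-overexpressing) cells exposed to compounds for 72 h. AC50 was derived from concentration-response curves.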
Experiment [7] in a line: qHTS of pediatric cancer cell lines to identify multiple opportunities for drug repurposing: Primary screen for TC32 cells (AID 1347089). Further: nearly all actives have a fitted effect of over 60% in size. Further: potency means the concentration at half of the fitted maximal effect. In outline: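 TC32 cells, 500-1,000/well in growth medium, compound-treated 48 h at 37 °C; viability from CellTiter-Glo luminescence. Primary screen: MIPE 11-point (0.78 nM–46 µM final), NPC 8-point (0.59 nM–46 µM final); confirmatory at 11-point dilutions.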

Experiment [8] is described as follows: qHTS of pediatric cancer cell lines to identify multiple opportunities for drug repurposing: Primary screen for DAOY cells (AID 1347090). Further: nearly all actives have a fitted effect of over 55% in size. Further: potency means the concentration at half of the fitted maximal effect. In outline: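 Cell viability, CellTiter-Glo luminescence; 500-1,000 cells/well, 8- or 11-point titration, 48 h compound exposure at 37 degrees C, 5% CO2. Controls: DMSO neutral, bortezomib 2.3 µM final as positive.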
Experiment [9] has as its target T1, Tyrosine-protein phosphatase non-receptor type substrate 1 (Homo sapiens) + Leukocyte surface antigen CD47 (Homo sapiens). Description: CD47-SIRPalpha protein protein interaction - LANCE assay qHTS validation (AID 1347057; active means well fitted curve in the direction sought with a large enough effect in the signal ratio, with a control signal flat, not every such curve was filed as active; the % refers to the signal ratio; further: series mostly up to about 38 µM). The essentials: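 Inhibition of soluble CD47/SIRPalpha ectodomain association by titrated compounds, measured as 665/615 nm time-resolved FRET ratio after sequential 30 min room-temperature incubations.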
On the technique in general: In TR-FRET formats the signal depends on donor and acceptor labels being close together.

The target is the same in experiment [10]. Description: CD47-SIRPalpha protein protein interaction - HTRF assay qHTS validation (AID 1347058; active means well fitted curve in the direction sought with a large enough effect in the signal ratio, not every such curve was filed as active; the % refers to the signal ratio; further: series mostly up to about 38 µM). The essentials:
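Soluble extracellular domains (6His-CD47, Avi-tag-biotinylated SIRPalpha) in PBS pH 7.4 with 0.05% IGEPAL CA-630. Compounds were preincubated 30 min at RT with CD47 and anti-His-Eu, then SIRPalpha and SAV-XL665 were added. TR-FRET 665/615 ratio.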

Chain of Atrial natriuretic peptide receptor 1 (Homo sapiens) (P16066 whole entry, looked up): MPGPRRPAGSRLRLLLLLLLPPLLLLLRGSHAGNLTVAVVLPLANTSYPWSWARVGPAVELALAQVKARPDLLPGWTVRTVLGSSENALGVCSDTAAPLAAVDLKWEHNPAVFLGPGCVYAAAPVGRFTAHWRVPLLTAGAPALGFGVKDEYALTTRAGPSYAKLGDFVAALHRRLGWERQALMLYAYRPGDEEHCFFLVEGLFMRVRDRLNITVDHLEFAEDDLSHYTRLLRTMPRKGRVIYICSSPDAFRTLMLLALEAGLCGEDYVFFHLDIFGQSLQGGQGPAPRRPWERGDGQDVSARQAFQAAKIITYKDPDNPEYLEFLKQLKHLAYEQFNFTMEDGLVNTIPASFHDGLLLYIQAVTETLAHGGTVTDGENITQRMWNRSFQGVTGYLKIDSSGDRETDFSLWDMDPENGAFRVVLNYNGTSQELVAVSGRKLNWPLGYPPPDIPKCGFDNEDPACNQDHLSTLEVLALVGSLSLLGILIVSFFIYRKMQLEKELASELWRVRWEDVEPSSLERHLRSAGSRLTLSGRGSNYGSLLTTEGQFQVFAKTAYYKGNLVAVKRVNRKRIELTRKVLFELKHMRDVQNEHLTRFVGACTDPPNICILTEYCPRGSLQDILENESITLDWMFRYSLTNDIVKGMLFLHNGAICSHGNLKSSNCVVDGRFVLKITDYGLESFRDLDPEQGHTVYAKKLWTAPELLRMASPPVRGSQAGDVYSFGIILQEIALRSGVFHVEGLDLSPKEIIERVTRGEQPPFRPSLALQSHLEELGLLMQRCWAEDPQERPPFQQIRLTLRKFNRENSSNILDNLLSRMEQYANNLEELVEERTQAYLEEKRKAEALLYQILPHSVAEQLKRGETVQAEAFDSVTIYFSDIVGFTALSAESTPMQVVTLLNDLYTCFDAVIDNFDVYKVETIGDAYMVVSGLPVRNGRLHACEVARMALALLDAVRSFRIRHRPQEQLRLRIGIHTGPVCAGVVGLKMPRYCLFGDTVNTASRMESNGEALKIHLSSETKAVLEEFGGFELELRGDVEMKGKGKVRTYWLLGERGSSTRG
Chain of Parathyroid hormone/parathyroid hormone-related peptide receptor (Homo sapiens) (Q03431 whole entry, looked up): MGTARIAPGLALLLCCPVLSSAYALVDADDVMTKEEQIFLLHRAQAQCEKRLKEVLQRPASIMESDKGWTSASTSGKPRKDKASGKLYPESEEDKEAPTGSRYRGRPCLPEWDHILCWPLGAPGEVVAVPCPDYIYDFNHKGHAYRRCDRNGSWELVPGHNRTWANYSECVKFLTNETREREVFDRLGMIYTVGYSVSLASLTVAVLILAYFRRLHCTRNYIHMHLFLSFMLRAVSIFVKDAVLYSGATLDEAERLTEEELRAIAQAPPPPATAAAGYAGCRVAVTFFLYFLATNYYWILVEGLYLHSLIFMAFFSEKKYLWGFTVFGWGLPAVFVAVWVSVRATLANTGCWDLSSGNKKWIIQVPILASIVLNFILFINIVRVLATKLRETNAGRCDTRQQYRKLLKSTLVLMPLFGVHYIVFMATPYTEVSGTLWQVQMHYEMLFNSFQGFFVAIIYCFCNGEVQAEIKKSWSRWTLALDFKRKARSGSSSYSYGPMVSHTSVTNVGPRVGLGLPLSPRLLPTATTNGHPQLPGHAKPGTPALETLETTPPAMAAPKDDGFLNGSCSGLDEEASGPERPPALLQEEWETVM
T1 sequence (P78324 whole entry, looked up, the tested form may be a part): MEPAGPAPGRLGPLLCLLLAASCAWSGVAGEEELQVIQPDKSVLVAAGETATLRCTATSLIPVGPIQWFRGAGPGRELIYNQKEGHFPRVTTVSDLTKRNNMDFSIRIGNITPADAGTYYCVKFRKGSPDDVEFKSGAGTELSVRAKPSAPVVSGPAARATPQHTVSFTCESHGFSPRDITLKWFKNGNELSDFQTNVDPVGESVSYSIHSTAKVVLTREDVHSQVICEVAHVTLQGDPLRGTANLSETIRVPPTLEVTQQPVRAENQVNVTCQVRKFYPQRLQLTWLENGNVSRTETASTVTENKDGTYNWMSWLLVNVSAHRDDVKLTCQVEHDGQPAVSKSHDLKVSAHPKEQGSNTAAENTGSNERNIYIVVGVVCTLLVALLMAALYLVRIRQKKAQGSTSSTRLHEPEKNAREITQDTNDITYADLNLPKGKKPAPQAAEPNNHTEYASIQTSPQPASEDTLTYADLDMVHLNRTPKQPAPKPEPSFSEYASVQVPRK
T1 sequence (Q08722 whole entry, looked up, the tested form may be a part): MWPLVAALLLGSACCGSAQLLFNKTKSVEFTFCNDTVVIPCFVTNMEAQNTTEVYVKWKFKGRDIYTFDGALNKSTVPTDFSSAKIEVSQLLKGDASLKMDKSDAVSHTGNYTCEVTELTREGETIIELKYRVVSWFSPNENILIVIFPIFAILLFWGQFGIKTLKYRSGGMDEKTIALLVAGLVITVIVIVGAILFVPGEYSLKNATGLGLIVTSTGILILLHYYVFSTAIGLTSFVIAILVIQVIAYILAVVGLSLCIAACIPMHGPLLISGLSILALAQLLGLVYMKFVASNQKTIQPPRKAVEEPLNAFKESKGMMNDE

In the case of `Nc1nc(N)c(N=O)c(OCC2CCCCC2)n1`, the Potency entry in experiment [1], in [2], in experiment [3] and in experiment [4] was “inactive” each time. The compound was called inactive in [5].

For the compound `CCN(CCO)CCCC(C)Nc1ccnc2cc(Cl)ccc12` (stereo not drawn), the Potency entry in experiment [6], in [3], in experiment [7] and in experiment [8] was “inactive” each time.

For the compound `CC(=O)NC[C@H]1CN(c2ccc(N3CCOCC3)c(F)c2)C(=O)O1`, the Potency result in experiment [6], in experiment [3], in experiment [7] and in experiment [8] was “inactive” each time.

Regarding `COc1cc(Nc2c(C#N)cnc3cc(OCCCN4CCN(C)CC4)c(OC)cc23)c(Cl)cc1Cl`, in experiment [6], the Potency entry was “inactive”. In addition, the Potency in experiment [7] was 23.6 µM (active); in [8] it was 13.3 µM (active) and 23.5 µM (active).

Regarding `CC[C@]1(O)C[C@H]2CN(CCc3c([nH]c4ccccc34)[C@@](C(=O)OC)(c3cc4c(cc3OC)N(C=O)[C@H]3[C@@](O)(C(=O)OC)[C@H](OC(C)=O)[C@]5(CC)C=CCN6CC[C@]43[C@@H]65)C2)C1`, the Potency in [6] was 1.05 µM (active); in experiment [3] it was 1.18 µM (active) and inactive; in experiment [7], 33 nM (active) and 83.6 nM (active); in [8] it was 59 nM (active) and 26.6 nM (active).

`O=C(c1ccccc1)c1ccc2n1CCC2C(=O)O` (stereo not drawn): the Potency entry in [1], in [2], in [3], in experiment [4] and in experiment [7] was “inactive” throughout. The result in experiment [9], in experiment [10] and in experiment [5] was inactive.

With `CS(=O)(=O)OCCCCOS(C)(=O)=O`, the Potency entry in [6], in experiment [3], in experiment [7] and in experiment [8] was “inactive” each time.

With `O=C(NCC1CCCCN1)c1cc(OCC(F)(F)F)ccc1OCC(F)(F)F` (stereo not drawn), the Potency result in experiment [3] and in experiment [7] was “inactive” in each case.

With `Cc1cccc(-c2[nH]ncc2-c2ccc3ncccc3n2)n1`, the Potency result in experiment [3], in [4], in [7] and in experiment [8] was “inactive” throughout. The outcome in [9] and in [10] was inactive.

Turning to `CC1(C)NC(=O)N(c2ccc([N+](=O)[O-])c(C(F)(F)F)c2)C1=O`, the Potency entry in experiment [1], in experiment [3], in experiment [4], in experiment [7] and in experiment [8] was “inactive” in each case. For the same compound, the result in [9] and in experiment [5] was inactive.

On to `COCCCN1CCC(NC(=O)c2cc(Cl)c(N)c3c2OCC3)CC1`, for which the Potency entry in experiment [3] and in experiment [7] was “inactive” each time.

For `CCCCc1ccc2nc(NC(=O)OC)[nH]c2c1`, the Potency in experiment [3] was 1.32 µM (active) and inactive; in experiment [7], 117 nM (active) and 47 nM (active).

Take `CNC[C@@H](O)[C@@H](O)[C@H](O)[C@H](O)CO`: the Potency entry in experiment [3] and in [7] was “inactive” each time.

Regarding `CCOc1cc(CC(=O)N[C@@H](CC(C)C)c2ccccc2N2CCCCC2)ccc1C(=O)O`, the Potency result in experiment [3] and in experiment [7] was “inactive” in each case.

`COc1c(O)cc2c(c1O)[C@@H]1O[C@H](CO)[C@@H](O)[C@H](O)[C@H]1OC2=O`: the Potency result in experiment [3] and in experiment [7] was “inactive” each time.

`C[C@]12CCC(=O)C=C1CC[C@@H]1[C@H]2[C@@H](O)C[C@@]2(C)[C@H]1CC[C@]2(O)C(=O)CO`: the Potency result in experiment [6], in [3], in experiment [7] and in experiment [8] was “inactive” each time.

On to `Cc1cc(Cl)ccc1OCCCC(=O)NO`, for which the Potency result in [3] and in [4] was “inactive” in each case. Moreover, the result in experiment [9] and in experiment [10] was inactive. The Potency in experiment [7] was 5.23 µM (active); in experiment [8] it was 9.35 µM (active).

As to `Cc1cccc(CN2CCN(C(c3ccccc3)c3ccc(Cl)cc3)CC2)c1` (stereo not drawn), the Potency entry in experiment [3] and in experiment [7] was “inactive” in each case.

In the case of `NNc1nncc2ccccc12`, the Potency entry in [2], in [3], in [7] and in [8] was “inactive” each time. Moreover, the result in experiment [10] and in experiment [5] was inactive.

As to `Nc1nc(Cl)nc2c1ncn2[C@H]1C[C@H](O)[C@@H](CO)O1`, the Potency entry in experiment [6] was “inactive”. Also, the Potency in [7] was 1.17 µM (active).

Regarding `Nc1cccc2c1CN(C1CCC(=O)NC1=O)C2=O` (stereo not drawn), the Potency result in experiment [6], in experiment [3], in experiment [7] and in experiment [8] was “inactive” in each case.

Take `CCCCC(CC)COC(=O)C(C#N)=C(c1ccccc1)c1ccccc1` (stereo not drawn): the Potency result in experiment [3] was “inactive and 23.5 µM (active)”. For the same compound, the Potency entry in [7] is “inactive”.

With `CCC1=C(C)CN(C(=O)NCCc2ccc(S(=O)(=O)NC(=O)NC3CCC(C)CC3)cc2)C1=O` (stereo not drawn), the Potency result in experiment [6], in [3], in [7] and in experiment [8] was “inactive” throughout.

As to `Cc1c(OCC(F)(F)F)ccnc1CS(=O)c1nc2ccccc2[nH]1` (stereo not drawn), the Potency result in experiment [1], in [3], in [4], in experiment [7] and in [8] was “inactive” each time. Further, the result in [9], in [10] and in [5] was inactive.

As for `Cc1cccc(C)c1OCC(=O)N[C@@H](Cc1ccccc1)[C@@H](O)C[C@H](Cc1ccccc1)NC(=O)[C@H](C(C)C)N1CCCNC1=O`, the Potency result in experiment [3], in experiment [7] and in [8] was “inactive” throughout.
